From PubChem BioAssay AID1619 (SRMLSC, 2009) come the findings set out here.

The inhibition is the change of the read-out against control, counted positive when it falls.

In all, about 220,000 compounds went through this assay and about 830 (0.38%) were called active. The list is a sample of the results. Results with a measured potency or affinity are listed apart. Values without a mark were called inactive.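 The calls were made as follows: active = compound inhibiting the enzyme by more than half at any dose during confirmatory dose-response retesting; inconclusive = strong single-dose inhibitors picked by rank but not retested; inactive = the rest.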 Non-standard residues stand in square brackets, D forms with d. Residues, ends and D or L forms follow the SMILES beside them. ξ: configuration not given here. *: point of attachment. Cbz = O=C(OCc1ccccc1)*; OBn = c1ccc(CO*)cc1; ξP = O=C(O)C1CCCN1

The assay deals with Leucine aminopeptidase (Plasmodium falciparum (isolate 3D7)) (UniProt Q8IL11). As to the kind of experiment: P. falciparum M17LAP inhibitors, primary screen, biochemical, fluorogenic H-Leu-NHMec substrate, 1536-well (AID 1619).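 Also: plate controls were full reaction with DMSO carrier for no effect and no enzyme background for full effect.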 Conditions: recombinant M17LAP, H-Leu-NHMec fluorogenic kinetic assay; at 30 µM; hits give high values.
Leucine aminopeptidase (Plasmodium falciparum (isolate 3D7)), sequence (Q8IL11 whole entry, looked up): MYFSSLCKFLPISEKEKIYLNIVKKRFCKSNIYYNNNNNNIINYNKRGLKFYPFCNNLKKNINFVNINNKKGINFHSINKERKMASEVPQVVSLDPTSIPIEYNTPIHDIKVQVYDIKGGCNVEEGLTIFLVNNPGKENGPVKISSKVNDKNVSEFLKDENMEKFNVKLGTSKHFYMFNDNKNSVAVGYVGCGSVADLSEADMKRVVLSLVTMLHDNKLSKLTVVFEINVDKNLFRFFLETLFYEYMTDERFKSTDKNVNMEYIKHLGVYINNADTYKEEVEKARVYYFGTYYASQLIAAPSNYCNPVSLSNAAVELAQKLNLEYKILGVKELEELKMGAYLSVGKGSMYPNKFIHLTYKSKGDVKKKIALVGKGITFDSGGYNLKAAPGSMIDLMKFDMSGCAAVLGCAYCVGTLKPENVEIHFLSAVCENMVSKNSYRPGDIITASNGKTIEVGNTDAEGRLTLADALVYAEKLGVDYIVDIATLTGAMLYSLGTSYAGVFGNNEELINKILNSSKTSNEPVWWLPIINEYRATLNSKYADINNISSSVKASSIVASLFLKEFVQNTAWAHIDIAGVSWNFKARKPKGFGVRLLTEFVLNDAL
With `NNC(=O)c1ccc(COc2ccc3ccccc3c2)o1`, the inhibition was 7.87%.
Next, `COc1cc(/C=N/N2C(=O)c3ccccc3C2=O)ccc1O`: 10.3%; `O=C1C2C3C=CC(CC3)C2C(=O)N1/N=C/c1ccc(O)cc1` (stereo not drawn): 12.3%; `O=C1c2ccccc2C(=O)N1/N=C/c1ccc(O)c(O)c1O`: 9.31%.
Next, `COc1cc(/C=N/N2C(=O)C3C4C=CC(CC4)C3C2=O)ccc1O` (stereo not drawn): 18.2%; `O=C(Cn1cnc2c(cnn2-c2ccccc2)c1=O)NC1CCCC1`: -1.27%.
Next, `O=C(Nc1cccnc1)c1ccccc1O`: 8.37%.
On to `CCN(C(=O)COC(=O)c1cc(-c2ccccc2)nn1-c1ccccc1)C1CCS(=O)(=O)C1` (stereo not drawn), for which the inhibition was -0.44%.
Next, `COc1ccc(NC(=O)CSc2nnc(-c3cccs3)n2-c2ccccc2)cc1`: 0.69%; `O=C(CSc1nnc(-c2cccs2)n1-c1ccccc1)Nc1ccccc1`: 8.55%; `CCOC(=O)C1=C(O)C(=O)N(c2ccc(S(N)(=O)=O)cc2)C1c1cccc([N+](=O)[O-])c1` (stereo not drawn): 0.08%.
With `O=C(C1=C(O)C(=O)N(CCN2CCOCC2)C1c1ccncc1)c1ccco1` (stereo not drawn), the inhibition was 17.6%.
The value for `Cc1c(NC(=O)C(C)Sc2ccccc2)c(=O)n(-c2ccccc2)n1C` (stereo not drawn) was 8.89%.
The value for `Cc1ccc(SC(C)C(=O)Nc2c(C)n(C)n(-c3ccccc3)c2=O)cc1` (stereo not drawn) was -0.12%; that for `Cc1nnc(SC(C)C(=O)Nc2c(C)n(C)n(-c3ccccc3)c2=O)n1N` (stereo not drawn) was 11.1%; that for `Cc1c(NC(=O)CSc2nnc(Nc3ccccc3)s2)c(=O)n(-c2ccccc2)n1C` was 20.1%.
With `O=C(O)CCn1c(C2CCCCC2)nc2ccccc21`, the inhibition is 10.6%.
The value for `CCc1cccc(NC(=O)CCSCCC(=O)Nc2cccc(CC)c2)c1` was 10.7%; that for `O=C(CSCc1cccc(CSCC(=O)Nc2ccccc2)n1)Nc1ccccc1` was 6.32%.
Next, `CC(C)OC(=O)CSc1ncnc2c1cnn2-c1ccccc1`: -11.6%; `S=C(NCc1ccco1)Nc1ccccc1Cl`: 2.12%.
On to `Cc1cc(C)nc(NS(=O)(=O)c2ccc(NC(=O)CN3C(=O)c4ccccc4C3=O)cc2)n1`, for which the inhibition is 8.34%.
Next, `Cc1noc(NS(=O)(=O)c2ccc(NC(=O)c3cnc4scc(C)n4c3=O)cc2)c1C`: 49.8%; `Cc1cc(NS(=O)(=O)c2ccc(NC(=O)c3cnc4sccn4c3=O)cc2)nc(C)n1`: -3.04%; `COc1cc(NS(=O)(=O)c2ccc(NC(=O)CN3C(=O)c4ccccc4C3=O)cc2)nc(OC)n1`: 45.7%.
Regarding `CN1C(=O)CS(=O)c2ccc(C(=O)NCCC3=CCCCC3)cc21` (stereo not drawn), the inhibition is -0.02%.
The value for `CCC(=O)N(Cc1ccc(C)cc1)Cc1cc2cc3c(cc2[nH]c1=O)OCO3` was -7.35%; that for `O=C(c1ccccc1)N1CCN(C(=O)c2ccccc2)C1c1ccccc1` was -9.12%.
Next, `O=C(CSCc1nc2c(nnn2Cc2ccc(F)cc2)c(=O)[nH]1)Nc1c(Cl)cc(Cl)cc1Cl`: 30.5%; `Cc1cccc(NC(=O)CSCc2nc3c(nnn3Cc3ccc(F)cc3)c(=O)[nH]2)c1C`: 22.9%.
Next, `CN1CCN(C(=O)C2=C[C@@H](c3ccccc3)C[C@@H](OCCCCO)O2)CC1`: 2.48%.
In the case of `COc1ccc(Br)cc1/C=N/Nc1cccc(C(=O)O)c1`, the inhibition is 25%.
The value for `C=CCOc1c(CNc2cccc(C(=O)O)c2)cccc1OC` was 1.85%.
Next, `O=C(NNC(=O)C1[C@H]2CCCC[C@@H]12)Nc1cccc2ccccc12` (stereo partly drawn): 0.58%; `C/C(=N/OC(=O)c1c(F)cccc1F)c1nccs1`: -5.2%; `CC(=O)C1=C(O)C(=O)N(c2ccc(Br)cn2)C1c1ccc(F)cc1` (stereo not drawn): 20.5%.
The value for `O=C(O)CCC(=O)N1CCC[C@H]1C(=O)O` was 3.33%.
On to `O=C(CNC(=O)OCc1ccccc1)NCC(=O)N1CCCC1C(=O)OCc1ccccc1` (stereo not drawn) (Cbz-Gly-Gly-[ξP]-OBn), for which the inhibition is 2.1%.
`Cc1ccc(C(=O)CN(C(=O)c2ccc(Cl)c(Cl)c2)N2C(=O)C3C4C=CC(C4)C3C2=O)cc1` (stereo not drawn): the inhibition was -2.9%.
The value for `Cc1ccc(NC(=O)CSc2ncn(-c3ccccc3)n2)cc1C` was 3.12%.
Next, `O=C(CSc1ncccn1)Nc1ccc2c(c1)CCC2`: -3.11%; `Cc1ccc(NC(=O)CSc2ncc3ccccn23)cc1C`: -1.12%.
Next, `Cc1ccc2nc(SCC(=O)Nc3ccc4c(c3)CCC4)[nH]c2c1`: -0.04%; `O=C(CSc1ncc(S(=O)(=O)c2ccccc2)c(=O)[nH]1)Nc1ccccc1Cl`: 28.8%.
Take `CCCc1cc(=O)[nH]c(SCC(=O)Nc2ccc3c(c2)CCC3)n1`: the inhibition was 19.8%.
The value for `O=C(CSc1nc(-c2ccco2)cc(C(F)(F)F)n1)Nc1ccc2c(c1)CCC2` was 15.2%; that for `COc1cccc(NC(=O)CSc2ncc(S(=O)(=O)c3ccccc3)c(=O)[nH]2)c1` was 9.3%.
The value for `COc1cc(/C=C/C(=O)c2c(O)cc(C)oc2=O)cc(OC)c1O` was 23.1%; that for `CCOC(=O)c1sc(NNC(=O)c2ccc(F)cc2)nc1C` was 4.21%.
Next, `CC(=O)c1cc(-c2ccccc2)n(CC(=O)N2CCC(N3CCCCC3)CC2)c1C`: 5.06%; `CCOCc1nc(C)c(Cl)c(NS(=O)(=O)c2ccc(N)cc2)n1`: -2.71%.
On to `CCCCCCCCn1c(N2CCN(c3cccc(Cl)c3)CC2)nc2c1c(=O)[nH]c(=O)n2C`, for which the inhibition is 0.06%.
As for `CCCn1c(SCC(=O)Nc2ccc3c(c2)CCC3)n[nH]c1=O`, the inhibition is 24.5%.
The value for `COc1ccc2nc(SCC(=O)Nc3ccc4c(c3)CCC4)[nH]c2c1` was 5.26%; that for `COc1ccc(NC(=O)CSc2nc3c(c(=O)[nH]2)CCC3)cc1OC` was 7.54%; that for `Cc1ccc(NC(=O)CSc2n[nH]c(-c3ccncc3)n2)cc1C` was 13.3%.
Take `CCOC(=O)c1ccc(NC(=O)CSc2nc(SC)ns2)cc1`: the inhibition is 4.11%.
In the case of `COc1ccc(C(=O)CNc2ccc(C)cc2C)cc1`, the inhibition is -4.8%.
Turning to `O=C(CSc1nc2nn(-c3ccccc3)c(=O)c-2c2n1CCCCC2)NCCc1ccccc1`, the inhibition is -13.9%.
The value for `O=C(Nc1cc2c(oc1=O)CCCC2=O)c1ccccc1` was 1.43%; that for `CC1=C(C(=O)Nc2ccccc2)C(c2ccc(Cl)cc2)n2c(s/c(=C/c3cccc(OCC(=O)O)c3)c2=O)=N1` (stereo not drawn) was 4.09%.
The value for `COc1cccc(C2C(C(=O)Nc3ccccc3)=C(C)N=c3s/c(=C/c4ccc(OCC(=O)O)cc4)c(=O)n32)c1` (stereo not drawn) was 55.7%; that for `N=C1N(/N=C/c2ccccc2)C(=Nc2ccccc2)C(=S)N1c1ccccc1` was 16.1%; that for `O=C1CC(N2CCC(c3nc4ccccc4s3)CC2)C(=O)N1Cc1ccccc1` (stereo not drawn) was -10.9%.
Next, `CCN(c1ccccc1)S(=O)(=O)c1ccc2[nH]c(=O)[nH]c2c1`: -1.87%; `Cc1cccc(N(C)S(=O)(=O)c2ccc3[nH]c(=O)c(=O)[nH]c3c2)c1`: 53.7%.
As for `O=C(CSc1ccc2nnc(-c3ccccn3)n2n1)Nc1ccc2c(c1)OCO2`, the inhibition is 7.14%.
The value for `CCOC(=O)N1CCC(NC(=O)C2CCCN(S(C)(=O)=O)C2)CC1` (stereo not drawn) was 5.41%.
Next, `COCCOC(=O)C1=C(C)NC(=O)NC1c1c(F)cccc1Cl` (stereo not drawn): -12.3%; `O=C(Cn1cc([N+](=O)[O-])cn1)Nc1cccnc1`: 1.1%.
Next, `Cc1sc(NC(=O)c2cccs2)c(C(=O)OC(C)C)c1C`: 9.67%.
As for `CCOC(=O)c1c(NC(=O)C2CC=CCC2C(=O)O)sc(C)c1CC` (stereo not drawn), the inhibition is 5.22%.
Next, `COC(=O)c1c(NC(=O)C2CC=CCC2C(=O)O)sc(C(N)=O)c1C` (stereo not drawn): 51.5%.
As for `CC(=O)Nc1sc(C)c(C)c1C(=O)OC(C)C`, the inhibition is 14.2%.
The value for `COc1ccc(CCNC(=O)C2CC(=O)N(c3ccc(Br)cc3)C2)cc1OC` (stereo not drawn) was 3.2%; that for `Cc1ccnc2ccc(SC(F)(F)F)cc12` was 1.01%; that for `CC(=O)c1cccc(NC(=O)CN2C(=O)C3C4C=CC(C4)C3C2=O)c1` (stereo not drawn) was 31.7%.
Next, `CCOC(=O)c1ccc(NC(=O)CN2C(=O)C3C4C=CC(C4)C3C2=O)cc1` (stereo not drawn): 28.7%.
The value for `Cc1cc(C(F)(F)F)nc(SCC(=O)Nc2ccccc2)n1` was -7.44%; that for `COC(=O)c1cccc(NC(=O)CSc2nnc(C)n2C)c1` was 12.6%; that for `COc1cccc(NC(=O)CSc2nc(N)cc(N)n2)c1` was 47.2%.
Consider `Cn1ccnc1SCC(=O)Nc1cccc(C(F)(F)F)c1`, for which the inhibition is 15.9%.
Next, `Cc1cccc(NC(=O)CSc2nc(N)cc(N)n2)c1`: 34.4%.
The value for `COC(=O)c1cccc(NC(=O)COC(=O)CSc2nc(C)cc(C)n2)c1` was 5.31%.
As to `CCCNC(=O)Nc1ccc(C(F)(F)F)cc1`, the inhibition is 6.33%.
The value for `CC1(C)CC(=O)c2cnc(NC(=O)CSc3nc4ccccc4o3)nc2C1` was 8.26%; that for `NC(=O)c1cc(-c2ccncc2)nc2ccc(Cl)cc12` was 8.6%; that for `Cn1c(=O)n(C)c2cc(S(=O)(=O)Nc3ccccc3O)ccc21` was -0.99%.
The value for `C/C(=C1/SC(N2CC(C)OC(C)C2)=NC1=O)c1ccccc1` (stereo not drawn) was 1.49%; that for `Cc1ccc(S(=O)(=O)Nc2nc(C)cc(NCCN)n2)cc1` was -5.52%.
The value for `CCOC(=O)N1CCN(CCC(=O)Nc2ccc(OC)cc2)CC1` was 5.12%; that for `Cc1ccc2nsnc2c1S(=O)(=O)Nc1cccc2nsnc12` was 2.26%; that for `Cc1cc(C)c(S(=O)(=O)Nc2cccc3nsnc23)c(C)c1` was 3.04%.
